High-throughput results as filed in PubChem BioAssay.
Shown are actives, neighbours in structure and some others; about 28% of the full set was active somewhere.
CYP2C9 act = CYP2C9 (human) activation. P11712. 96,000 tested, 1.4% active. activation factor at 5 µM. recombinant CYP2C9, luciferin-H conversion, luminescence; stronger effect = higher value; factor 1 = untreated enzyme, 0 = blocked;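 active = activation factor of 2 or more for CYP2C9 at a 5 µM dose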;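 also: 0 = sulfaphenazole-blocked wells and 1 = vehicle-only wells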
CYP2C19 act = activators of human cytochrome P450 2C19; P33261; recombinant CYP2C19, luciferin-H EGE luminescence; stronger effect = higher value; 0 = fully inhibited enzyme, 1 = untreated enzyme; activation factor at 5 µM; 96,000 tested, under 10 active; AID 1025;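 active = activation factor of at least 2 at 5 µM in the primary screen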;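 also: 0 = wells with 2.5 mM tranylcypromine and 1 = vehicle-only wells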
Target sequence (P33261 whole entry, looked up): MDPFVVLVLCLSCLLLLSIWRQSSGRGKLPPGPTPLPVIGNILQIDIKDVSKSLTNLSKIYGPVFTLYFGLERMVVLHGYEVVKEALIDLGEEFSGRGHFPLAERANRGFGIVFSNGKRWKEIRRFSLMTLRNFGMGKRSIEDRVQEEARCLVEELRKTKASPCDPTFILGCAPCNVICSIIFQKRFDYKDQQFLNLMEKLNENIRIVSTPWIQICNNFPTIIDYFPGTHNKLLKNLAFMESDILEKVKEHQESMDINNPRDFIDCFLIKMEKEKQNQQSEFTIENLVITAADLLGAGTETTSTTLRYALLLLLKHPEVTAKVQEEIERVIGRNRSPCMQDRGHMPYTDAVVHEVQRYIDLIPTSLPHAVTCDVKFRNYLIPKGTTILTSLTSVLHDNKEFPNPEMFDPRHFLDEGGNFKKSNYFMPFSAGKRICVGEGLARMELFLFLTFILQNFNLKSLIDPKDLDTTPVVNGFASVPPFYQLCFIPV
CYP2C9 inh = inhibitors of human CYP2C9 | 96,000 tested, 20% active | inhibition, % at 5 µM | CYP2C9 Supersomes, luciferin-H conversion, luminescence | AID 777 | P11712;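 active = blocking of liver enzyme CYP2C9 beyond about 50% at 5 µM, limit read from the data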
Pyk2 oligo antag = antagonists of human Pyk2 oligomerization. Q14289. Q293 cells, Pyk2 FERM NanoBiT luminescence; stronger effect = lower value. z-score (the deposit names both 25 µM and 10 µM). 99,000 tested, 0.83% active. AID 1347419;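 active = Z-score of -3 or lower, scaled per plate to the spread of control and sample wells; inactive = z-score above -3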;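 also: negative z-score means lost luminescence so less FERM oligomerization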
CYP2C19 inh = blocks human cytochrome P450 2C19; CYP2C19 Supersomes, luciferin-H EGE luminescence, 30 min; inhibition, % at 5 µM; AID 778; 96,000 tested, 21% active; P33261;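 active = CYP2C19 inhibition above a set limit at 5 µM in the primary screen, cut at about 50% in these data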;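 also: plate controls were negative control wells for no effect and 2.5 mM tranylcypromine positive control for full effect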
Active calls of the source: *; . = not tested or not shown.

SMILES	CYP2C9 act	CYP2C19 act	CYP2C9 inh	Pyk2 oligo antag	CYP2C19 inh
Brc1ccc(-c2nc3ncccn3c2Nc2ccc3c(c2)OCCO3)o1	0.4	0.5	58*	0.86	47
Cn1cccc1CNC(=O)Nc1ccccc1	0.6	0.2	37	0.13	75*
O=C(Cc1ccc(-c2ccccc2)cc1)NCCN1CCOCC1	0.6	0.3	42	1.6	72*
O=c1c2cc(N3CCOCC3)ccc2[nH]c(=S)n1CC1CCCO1 (stereo unspecified)	0.4	0.9	62*	-0.43	15
N#Cc1ccccc1OCC(=O)NC(N)=O	1.5	1.1	-50	1.5	-12
Clc1ccc(SCc2nc3ccccc3[nH]2)cc1	0.5	0	54*	-1.8	100*
CCCc1ccc(Oc2cc(N3CCOCC3)nc(-c3ccccc3)n2)cc1	.	.	.	0.12	.
O=C(C[n+]1cccc(NC(=O)c2ccccc2)c1)c1ccc(NC(=O)c2ccccc2)cc1	1	0.9	4	-0.16	13
Cc1occc1-c1nnc(SCC(=O)c2ccc(F)cc2)o1	0.7	0.2	32	0.86	84*
Cc1cccc(Oc2sc(C(=O)c3ccccc3)c(N)c2C#N)c1	0.5	0.4	47	-1.6	61*
O=C(NCCc1cccs1)C1CC(c2c(Cl)cccc2Cl)=NO1 (stereo unspecified)	2.2*	0.4	-124	.	60*
CCOC(=O)c1cccc(NC(=O)CSc2nc3ccccc3c(=O)n2CC)c1	0.5	0.9	51*	-0.94	8
CCOC(=O)CCP(=O)(O)C(O)c1ccc(OC)cc1 (stereo unspecified)	0.9	1	6	-0.57	0
COc1cccc2c1OC[C@@H](CO)[C@H]2N(C)C(=O)Nc1ccccc1	1.1	0.8	-9	0.36	24
COc1ccc(-c2noc(CN(C(=O)c3ccc(OC(C)=O)cc3)C(C)C)n2)cc1OC	0.5	0.7	47	-0.5	32
Cc1cc(C)c2cc(C(O)c3nnnn3Cc3ccccc3)c(=O)[nH]c2c1 (stereo unspecified)	1	1	0	1.8	3
CC1(C)CCCN(C(=O)N2c3ccccc3Sc3ccccc32)C1	0.9	0.8	7	-0.52	16
CC(C)(C)NC(=O)c1ccc(COCC(F)(F)F)o1	1.2	1	-20	0.7	-4
CCCCN1C(=O)c2ccc(C(=O)Nc3cccnc3)cc2C1=O	0.5	0.6	48	-0.87	36
CCCCCSc1nnc(-c2cc(Br)ccc2N)c(=O)[nH]1	0.4	0.9	60*	1.6	11
CSc1nsc(SCC(=O)Nc2cccc(C(C)=O)c2)n1	0.5	0.7	51*	0.26	32
CCCCn1c(SCC(=O)N2CCCC2)nnc1-c1ccccc1	1	0.5	1	-0.21	52*
Cc1cccc(N(C(=O)c2ccc(Cl)cc2)C2CS(=O)(=O)CC2OC(=O)c2ccc(Cl)cc2)c1 (stereo unspecified)	0.6	1	40	-0.61	4
COc1cccc(CNC(=O)C2CCCN(S(=O)(=O)c3c(C)[nH]c(=O)[nH]c3=O)C2)c1 (stereo unspecified)	1	1	2	0.74	-3
COc1ccc(Cc2nnc(SCC(=O)NCC3CCCO3)o2)cc1 (stereo unspecified)	1.1	1	-6	0.4	-5
SMILES	CYP2C9 act	CYP2C19 act	CYP2C9 inh	Pyk2 oligo antag	CYP2C19 inh
CCOC(=O)C1CCN(S(=O)(=O)c2ccc(-n3cnnn3)c(C)c2)CC1	1.1	0.9	-14	0.91	15
COC(=O)c1ccc(NS(=O)(=O)c2ccc(OC)cc2)cc1	0.1	0.9	89*	-0.69	14
Cc1cccc(-c2nc(CS(=O)CC(=O)N3CCN(C)CC3)c(C)o2)c1 (stereo unspecified)	1	0.9	4	.	8
Cn1cc(SCC(=O)N2CCN(c3ccccc3)CC2)c2ccccc21	1	0	4	.	99*
Cn1nc(-c2ccccc2)c(C(O)c2ccccc2C(F)(F)F)c1Cl (stereo unspecified)	0.8	0.6	20	1.2	36
CCOC(=O)c1c(C)[nH]c(C(=O)COC(=O)c2ccncc2)c1C	0.1	0.8	92*	1.1	16
CCC(CC)C(=O)NCc1ccccc1Cl	0.3	0.5	67*	-0.44	45
Cc1cc(N)n(-c2nc(-c3cccnc3)nc3ccccc23)n1	0.6	0.9	37	-0.17	7
Cc1nn(CC#N)c(=O)n1-c1ccccc1	1	1	-3	1.1	-1
COc1ccc(C2=C(O)C(C)N(c3ccccc3)C2=N)cc1OC (stereo unspecified)	1.3	1.1	-26	-0.32	-12
COc1cc(C(=O)N2CCN(c3ccc(C)cc3C)CC2)cc(OC)c1OC	0.8	0.8	17	.	18
O=C(c1ccco1)N1CCN(S(=O)(=O)c2cccc(C(F)(F)F)c2)CC1	0.3	0.2	71*	-0.2	83*
Cc1ccc(-c2nc3ccccc3o2)cc1NC(=O)c1ccc2c(c1)OCO2	0.3	0.5	70*	-0.28	50
COC(=O)c1cccc(NC(=S)NCc2ccc(Cl)cc2)c1	1.2	0.8	-18	0.17	24
C1CN(CC23CC4CC(CC(C4)C2)C3)CCO1	.	.	.	-0.61	.
O=C(O)c1cnn(-c2ccccc2)c1-c1ccccc1	0.9	0.9	15	0.01	8
O=C(C1CCCO1)N1CCc2ccccc21 (stereo unspecified)	1.4	1.1	-39	0.76	-7
Cc1cc(C(=O)NC2CCCc3ccccc32)c(C)o1 (stereo unspecified)	0.3	0.7	70*	0.47	30
CCOc1cc(/C=C\[N+](=O)[O-])ccc1OCC(=O)Nc1ccccc1C	0.9	0.9	14	0.27	11
Cn1ccnc1SCc1cn2cc(Br)ccc2n1	1	0.4	2	-0.04	65*
Nc1nnc(SCC(=O)Nc2cc(C(F)(F)F)ccc2N2CCOCC2)s1	0.2	0.2	77*	-0.69	78*
O=C1c2ccccc2C(=O)N1CCCCn1c(=O)oc2ccccc21	0.7	0.5	31	0.22	48
O=C(Nc1ccc(N2CCN(Cc3ccccc3)CC2)cc1)c1ncn[nH]1	1.1	1	-7	-0.21	-1
O=C(CC1OC(=O)c2ccccc21)c1ccco1 (stereo unspecified)	1.1	1.1	-11	0.59	-10
Fc1ccccc1COc1cccc(/C=N/n2cnnc2)c1	0.3	0	68*	0.75	99*
COCCN1C(=O)C(=O)/C(=C(/O)c2ccc(S(=O)(=O)N3CCOCC3)cc2)C1c1ccc(C(C)C)cc1 (stereo unspecified)	1	1.1	-3	.	-14
COc1ccc(N2C(=O)C3CCCN3C2c2ccccc2Cl)cc1 (stereo unspecified)	0.6	0.7	38	.	34
C=C1CC(C)OC(c2ccccc2OCC(O)CN2CCCCC2)C1 (stereo unspecified)	1	1	-4	1.1	-4
